Assay [1] can be described thus: NCI Yeast Anticancer Drug Screen. Data for the rad50 strain (AID 155).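 Further: 0% = growth of vehicle-only cultures of the same strain.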 The note with it: S. cerevisiae rad50 strain growth inhibition, active compounds read high. An outline of the steps: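 Compounds were tested on a yeast strain with an engineered DNA damage repair alteration; the reported value is growth inhibition normalised to vehicle treatment.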
A short description of assay [2]: NCI Yeast Anticancer Drug Screen. Data for the mec2-1 strain (AID 157). The note with it: S. cerevisiae mec2-1 strain, active compounds read high. An outline of the steps: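 Mutant yeast (mec2-1) grown with compound; growth inhibition relative to vehicle control reported.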
Assay [3] is described as follows: NCI Yeast Anticancer Drug Screen. Data for the sgs1 mgt1 strain (AID 161).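 Further: 0% = growth of cultures given vehicle only.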 The note with it: S. cerevisiae sgs1 mgt1 strain, active compounds read high. An outline of the steps:
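Compounds are added to genetically altered yeast, and growth is compared with cultures given vehicle alone to give percent inhibition.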

Assay [4] can be described thus: NCI Yeast Anticancer Drug Screen. Data for the cln2 rad14 strain (AID 165).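 Further: 0% = growth equal to vehicle treated cultures.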 The note with it: S. cerevisiae cln2 rad14 strain, active compounds read high. In a few lines:
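Readout is yeast growth inhibition versus vehicle-treated controls, using a strain with cln2 and rad14 alterations exposed to compound.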

A short description of assay [5]: NCI Yeast Anticancer Drug Screen. Data for the bub3 strain (AID 167). The note with it: S. cerevisiae bub3 mutant strain, active compounds read high. In a few lines:
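Growth of a checkpoint-deficient yeast mutant is measured after compound exposure. Values represent inhibition relative to vehicle.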

Assay [6] in a line: NCI Yeast Anticancer Drug Screen. Data for the mlh1 rad18 strain (AID 175). The note with it: S. cerevisiae mlh1 rad18 strain growth inhibition, active compounds read high. In a few lines: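 Genetically defined yeast (DNA repair-deficient) exposed to compounds; growth inhibition determined relative to vehicle.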
The mark [7] stands for this setting: at 5.0 µM (retest, dose inferred, filed as 0.5).
Where [8] appears, read: at 50.0 µM (retest, dose inferred, filed as 5.0).

Our source for the growth inhibition values is PubChem BioAssay (NCI).

Compounds without any hit were thinned out: in the full panel of roughly 79,000, 15% have a hit. Unmarked numbers belong to inactive results. Activity calls are given as the source filed them. No stated cut-off is given here; in the data, active means growth inhibition above about 70%; inactive means the rest.

Turning to `CC1CCCCN(CCN(Cc2ccccc2)c2ccccc2)C1` (configuration not stated), the growth inhibition in assay [1] (setting [7]) is -1%; in assay [1] (setting [8]) it was 32%; in assay [1] (at 50.0 µM), 58.1%; in assay [2] (setting [7]), 2%; in assay [2] (setting [8]) it was 29%; in assay [2] (at 50.0 µM), 45.9%. In addition, the growth inhibition in assay [3] (setting [7]) is 10%; in assay [3] (setting [8]) it was 75% (active); in assay [3] (at 50.0 µM), 73.8% (active); in assay [4] (setting [7]) it was 4%; in assay [4] (setting [8]), 37%; in assay [4] (at 50.0 µM), 80.8% (active). Also, the growth inhibition in assay [5] (setting [7]) is 5%; in assay [5] (setting [8]), 52%; in assay [5] (at 50.0 µM), 58%; in assay [6] (setting [7]) it was 8%; in assay [6] (setting [8]), 42%; in assay [6] (at 50.0 µM) it was 54.1%.

Consider `C(=N\NC1=NCCN1)/c1cccc2cc3ccncc3nc12`, for which the growth inhibition in assay [1] (setting [7]) is 8%; in assay [1] (setting [8]), 66%; in assay [1] (at 50.0 µM) it was 86.5% (active); in assay [2] (setting [7]), 7%; in assay [2] (setting [8]) it was 60%; in assay [2] (at 50.0 µM), 91% (active). Further, the growth inhibition was -4% in assay [3] (setting [7]); 63% in assay [3] (setting [8]); 83.8% (active) in assay [3] (at 50.0 µM); -6% in assay [4] (setting [7]); 53% in assay [4] (setting [8]); 88% (active) in assay [4] (at 50.0 µM). For the same compound, the growth inhibition was -12% in assay [5] (setting [7]); 27% in assay [5] (setting [8]); 87.7% (active) in assay [5] (at 50.0 µM); -9% in assay [6] (setting [7]); 53% in assay [6] (setting [8]); 82.5% (active) in assay [6] (at 50.0 µM).

Regarding `COc1ccc(C(=O)Nc2ccccc2OC)cc1`, the growth inhibition in assay [1] (setting [7]) is 5%; in assay [1] (setting [8]), 8%; in assay [1] (at 50.0 µM), 3.45%; in assay [2] (setting [7]), -13%; in assay [2] (setting [8]), -29%; in assay [2] (at 50.0 µM) it was 12.2%. The growth inhibition was 4% in assay [3] (setting [7]); 10% in assay [3] (setting [8]); 15.1% in assay [3] (at 50.0 µM); 6% in assay [4] (setting [7]); 17% in assay [4] (setting [8]); 19.1% in assay [4] (at 50.0 µM). Besides, the growth inhibition in assay [5] (setting [7]) is 6%; in assay [5] (setting [8]) it was 20%; in assay [5] (at 50.0 µM) it was 10.7%; in assay [6] (setting [7]), 18%; in assay [6] (setting [8]), 23%; in assay [6] (at 50.0 µM) it was 9.5%.

Consider `CN(NC(=O)/C(=C\c1ccco1)NC(=O)c1ccccc1)c1cn[nH]c(=O)c1Cl`, for which the growth inhibition in assay [1] (setting [7]) was 9%; in assay [1] (setting [8]), 36%; in assay [1] (at 50.0 µM), 86.2% (active); in assay [2] (setting [7]), -9%; in assay [2] (setting [8]), 13%; in assay [2] (at 50.0 µM), 83.4% (active). The growth inhibition in assay [3] (setting [7]) was -2%; in assay [3] (setting [8]) it was 6%; in assay [3] (at 50.0 µM) it was 87.8% (active); in assay [4] (setting [7]), 7%; in assay [4] (setting [8]), 13%; in assay [4] (at 50.0 µM), 62.7%. Moreover, the growth inhibition in assay [5] (setting [7]) is -10%; in assay [5] (setting [8]) it was 27%; in assay [5] (at 50.0 µM) it was 90.6% (active); in assay [6] (setting [7]), -6%; in assay [6] (setting [8]), 47%; in assay [6] (at 50.0 µM), 93.5% (active).

Consider `CC(=O)N(/C=C\c1sc2ccccc2[n+]1C)c1ccccc1`, for which the growth inhibition was 38% in assay [1] (setting [7]); 96% (active) in assay [1] (setting [8]); 90.5% (active) in assay [1] (at 50.0 µM); 27% in assay [2] (setting [7]); 98% (active) in assay [2] (setting [8]); 87.5% (active) in assay [2] (at 50.0 µM). Also, the growth inhibition in assay [3] (setting [7]) is 61%; in assay [3] (setting [8]), 89% (active); in assay [3] (at 50.0 µM), 84% (active); in assay [4] (setting [7]), 33%; in assay [4] (setting [8]), 65%; in assay [4] (at 50.0 µM), 89.8% (active). Besides, the growth inhibition is 27% in assay [5] (setting [7]); 98% (active) in assay [5] (setting [8]); 91.3% (active) in assay [5] (at 50.0 µM); 54% in assay [6] (setting [7]); 97% (active) in assay [6] (setting [8]); 90.6% (active) in assay [6] (at 50.0 µM).

Consider `COc1cc2c(cc1OC)[C@H]1C(=O)c3cc4c(cc3[C@H]1N(C)C2=O)OCO4`, for which the growth inhibition in assay [1] (setting [7]) is -1%; in assay [1] (setting [8]), 0%; in assay [1] (at 50.0 µM), 10.3%; in assay [2] (setting [7]) it was 1%; in assay [2] (setting [8]) it was -2%; in assay [2] (at 50.0 µM), 11.9%. Besides, the growth inhibition in assay [3] (setting [7]) is -8%; in assay [3] (setting [8]) it was -4%; in assay [3] (at 50.0 µM) it was -2.35%; in assay [4] (setting [7]) it was -6%; in assay [4] (setting [8]), -1%; in assay [4] (at 50.0 µM) it was 50.4%. Also, the growth inhibition in assay [5] (setting [7]) was -7%; in assay [5] (setting [8]), 1%; in assay [5] (at 50.0 µM) it was 27.7%; in assay [6] (setting [7]) it was 0%; in assay [6] (setting [8]) it was -32%; in assay [6] (at 50.0 µM) it was 39.8%.

Regarding `O=C(Cc1csc2[n+]1C(=O)/C(=C/c1cccc([N+](=O)[O-])c1)S2)Nc1ccccc1`, the growth inhibition was -5% in assay [1] (setting [7]); -3% in assay [1] (setting [8]); 41.3% in assay [1] (at 50.0 µM); -16% in assay [2] (setting [7]); -5% in assay [2] (setting [8]); 44.2% in assay [2] (at 50.0 µM). In addition, the growth inhibition was -8% in assay [3] (setting [7]); 11% in assay [3] (setting [8]); 24% in assay [3] (at 50.0 µM); -24% in assay [4] (setting [7]); -17% in assay [4] (setting [8]); 37.5% in assay [4] (at 50.0 µM). For the same compound, the growth inhibition was -5% in assay [5] (setting [7]); 17% in assay [5] (setting [8]); 10.8% in assay [5] (at 50.0 µM); -3% in assay [6] (setting [7]); -9% in assay [6] (setting [8]); 33.9% in assay [6] (at 50.0 µM).

Consider `Cc1c(O)c(Br)c(Br)c(Br)c1Br`, for which the growth inhibition is 82% (active) in assay [1] (setting [7]); 94% (active) in assay [1] (setting [8]); 95.5% (active) in assay [1] (at 50.0 µM); 78% (active) in assay [2] (setting [7]); 97% (active) in assay [2] (setting [8]); 87.1% (active) in assay [2] (at 50.0 µM). Also, the growth inhibition in assay [3] (setting [7]) was 81% (active); in assay [3] (setting [8]) it was 96% (active); in assay [3] (at 50.0 µM), 96.1% (active); in assay [4] (setting [7]), 93% (active); in assay [4] (setting [8]), 96% (active); in assay [4] (at 50.0 µM), 94.7% (active). The growth inhibition in assay [5] (setting [7]) was 84% (active); in assay [5] (setting [8]) it was 96% (active); in assay [5] (at 50.0 µM), 93% (active); in assay [6] (setting [7]) it was 87% (active); in assay [6] (setting [8]), 95% (active); in assay [6] (at 50.0 µM), 94.1% (active).

With `Nc1ncnc2c1c(-c1ccc(Cl)cc1)cn2-c1ccccc1`, the growth inhibition in assay [1] (setting [7]) was 21%; in assay [1] (setting [8]) it was 62%; in assay [1] (at 50.0 µM) it was 51.2%; in assay [2] (setting [7]), 11%; in assay [2] (setting [8]) it was 52%; in assay [2] (at 50.0 µM) it was 30.1%. Moreover, the growth inhibition in assay [3] (setting [7]) was 42%; in assay [3] (setting [8]) it was 82% (active); in assay [3] (at 50.0 µM), 85.2% (active); in assay [4] (setting [7]) it was 2%; in assay [4] (setting [8]) it was 35%; in assay [4] (at 50.0 µM), 45%. For the same compound, the growth inhibition in assay [5] (setting [7]) is 13%; in assay [5] (setting [8]) it was 65%; in assay [5] (at 50.0 µM), 48.7%; in assay [6] (setting [7]) it was 13%; in assay [6] (setting [8]) it was 76% (active); in assay [6] (at 50.0 µM), 26.7%.
